Rows were chosen to be rich in hits. Some 1.3% of all compounds tested hit in one or more screens of this group.
SUMO HTRF inh – inhibitors of in vitro SUMOylation cascade, primary screen, biochemical, HTRF, uHTS; HTRF SUMOylation assay, SAE1/SAE2 + UBC9; inhibition, % at 35 µM; SUMO-conjugating enzyme UBC9 (Homo sapiens), P63279; 290,000 compounds, 0.36% hits; AID 2006, 2009; in the data active means inhibition above about 50%, passing the limit was not always enough
Target sequence (P63279 whole entry, looked up): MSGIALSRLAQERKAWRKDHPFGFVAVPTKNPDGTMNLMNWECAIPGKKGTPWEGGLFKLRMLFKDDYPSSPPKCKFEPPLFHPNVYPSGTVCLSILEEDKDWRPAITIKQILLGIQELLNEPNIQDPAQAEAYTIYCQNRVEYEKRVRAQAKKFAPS
NCF1 inh – p47phox/p22phox peptide binding inhibitors, primary screen, biochemical, uHTS, NADPH oxidase regulatory subunit | inhibition, % at 24.7 µM | AID 1274, 2008 | 220,000 compounds, 0.53% hits | Neutrophil cytosol factor 1 (Homo sapiens), P14598 | fluorescence polarization, 2 h;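 further: 0% = p47phox with labelled peptide and 100% = labelled peptide alone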
eIF4E 4G PPI – eIF4E–eIF4G protein interaction inhibitors, primary screen, biochemical, uHTS, TR-FRET, eIF4GI fragment; TR-FRET eIF4E-eIF4GI(517-606) binding, 2 h; inhibition, % at 21.7 µM; 220,000 compounds, 0.37% hits; AID 782, 2007;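 further: 0% = full FRET control wells and 100% = background wells lacking eIF4GI fragment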
14-3-3 Bad inh – inhibitors of 14-3-3 zeta/Bad binding, primary screen, biochemical, TR-FRET, bovine 14-3-3 zeta. AID 781, 2007. 220,000 compounds, 0.71% hits. TR-FRET 14-3-3zeta/Dy647-pBad peptide displacement, 1 h. inhibition, % at 21.7 µM;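 active means inhibition above about 70%, limit read from the data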;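 further: 0% = full 14-3-3 plus peptide FRET controls and 100% = background without 14-3-3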
Target sequence (P63103 whole entry, looked up): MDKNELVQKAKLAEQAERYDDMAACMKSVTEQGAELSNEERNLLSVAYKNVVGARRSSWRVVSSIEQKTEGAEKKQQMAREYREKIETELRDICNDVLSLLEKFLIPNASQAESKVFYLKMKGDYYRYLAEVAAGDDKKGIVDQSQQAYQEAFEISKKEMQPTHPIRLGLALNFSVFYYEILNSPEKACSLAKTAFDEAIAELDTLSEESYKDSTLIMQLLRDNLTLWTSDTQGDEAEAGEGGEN
An asterisk follows results filed as active; [ ] = another dose, or the depositor's remark.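 How the source made its calls, unless noted: active means inhibition above about 30% (limit read from the data); inactive means the rest.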

For CCC(=O)Nc1ccc(/C(C)=N\NS(=O)(=O)c2ccc(C)cc2)cc1 the results were SUMO HTRF inh -23, NCF1 inh 170*, eIF4E 4G PPI -12 and 14-3-3 Bad inh -9.
Screening CC12CC3CC(C)(C1)CC(CN)(C3)C2 returned SUMO HTRF inh -21, NCF1 inh -16, eIF4E 4G PPI 13 and 14-3-3 Bad inh -6.
For CCOC(=O)C1CCCCN1Cc1cc(OC)ccc1OC (configuration not stated) the results were SUMO HTRF inh 7, NCF1 inh -18, eIF4E 4G PPI -5 and 14-3-3 Bad inh 91*.
Screening CCN(CC)CCOc1ccc(/C(=C(/Cl)c2ccccc2)c2ccccc2)cc1 returned SUMO HTRF inh -17, NCF1 inh 51*, eIF4E 4G PPI 14 and 14-3-3 Bad inh 78*.
Cc1ccc(N2NC(=O)/C(=C/c3ccc(-c4ccc(Cl)c(C(=O)O)c4)o3)C2=O)cc1 was read as SUMO HTRF inh 13, NCF1 inh -6, eIF4E 4G PPI 11 and 14-3-3 Bad inh 4.
For O=C(NC(c1ccc(Cl)cc1)c1cc(Cl)c2cccnc2c1O)c1cccnc1 (configuration not stated) the results were SUMO HTRF inh -12, NCF1 inh 32*, eIF4E 4G PPI 4 and 14-3-3 Bad inh 6.
For CC(C)(C)NC(=O)C(c1ccncc1)N(Cc1ccc(F)cc1)C(=O)c1ccc(-c2ccccc2)[nH]1 (configuration not stated) the results were SUMO HTRF inh -44, NCF1 inh -14, eIF4E 4G PPI 0 and 14-3-3 Bad inh -2.
Cc1oc2c(c(C)cc3oc(=O)c(CC(=O)NCCCO)c(C)c32)c1C was read as SUMO HTRF inh 47.
Screening Cc1ccc(CNC(=O)[C@H](Cc2ccccc2)NC(=O)C2CCNCC2)cc1 returned SUMO HTRF inh -6.
O=S(=O)(Nc1ccc(O)c2ccccc12)c1ccc(Br)cc1 was read as SUMO HTRF inh 86*.
`Nc1cc(Oc2cccnc2)cc([N+](=O)[O-])c1` gave SUMO HTRF inh -4, NCF1 inh 4, eIF4E 4G PPI 4 and 14-3-3 Bad inh 89*.
Screening Nc1ccc2oc(-c3ccc4nc[nH]c4c3)nc2c1 returned SUMO HTRF inh inconclusive, NCF1 inh -9, eIF4E 4G PPI 3 and 14-3-3 Bad inh 0.
COC(=O)c1c(SCc2ccc(C#N)cc2)nc(=O)[nH]c1C was read as SUMO HTRF inh 8, NCF1 inh -16, eIF4E 4G PPI 10 and 14-3-3 Bad inh -17.
Screening CCNc1ccc(Br)cc(C(=O)/C=C/c2ccc(Cl)cc2)c1=O returned SUMO HTRF inh 19, NCF1 inh -7, eIF4E 4G PPI 8 and 14-3-3 Bad inh 56.
Cc1cc(C)n(C(=O)COc2ccccc2[N+](=O)[O-])n1 was read as SUMO HTRF inh 15, NCF1 inh -9, eIF4E 4G PPI -1 and 14-3-3 Bad inh 1.
`Cc1cc(C)n(-c2nnc3n2N=C(c2c[nH]c4ccccc24)CS3)n1` gave SUMO HTRF inh 6, NCF1 inh 8, eIF4E 4G PPI 6 and 14-3-3 Bad inh -8.
Cc1ccc(/C=N/NC(=O)c2cccc(S(=O)(=O)Nc3cccc(Cl)c3)c2)o1 was read as SUMO HTRF inh 61*, NCF1 inh -2, eIF4E 4G PPI 1 and 14-3-3 Bad inh -14.
For Cc1cc(C)c(S(=O)(=O)Nc2cc(SCC(=O)O)c(O)c3ccccc23)cc1C the results were SUMO HTRF inh 72, NCF1 inh 4, eIF4E 4G PPI 27 and 14-3-3 Bad inh 68.
For CC(C)(C)NC(=O)NC(=O)CN1CCN(c2cccc(Cl)c2)CC1 the results were SUMO HTRF inh -4, NCF1 inh -22, eIF4E 4G PPI 85* and 14-3-3 Bad inh -3.
`CC(C)=CC(=O)Nc1ccc(S(=O)(=O)Nc2ccccn2)cc1` gave SUMO HTRF inh 12, NCF1 inh 5, eIF4E 4G PPI 3 and 14-3-3 Bad inh -8.
`CC(C(=O)Nc1ccc(C(=O)O)c(O)c1)N1C(=O)/C(=C\c2ccco2)SC1=S` (configuration not stated) gave SUMO HTRF inh 57*.
For Cc1cc(C(=O)N/N=C/c2ccc(-c3ccc(C)c(Cl)c3)o2)n[nH]1 the results were SUMO HTRF inh 58*, NCF1 inh -55, eIF4E 4G PPI -1 and 14-3-3 Bad inh -1.
Screening NC(N)=N/N=C/c1ccc(OCc2ccc(Cl)cc2)cc1 returned SUMO HTRF inh 12, NCF1 inh 54*, eIF4E 4G PPI 8 and 14-3-3 Bad inh 87*[fluorescence artefact?].
`Cc1cccc(Nc2ccc([N+](=O)[O-])cn2)c1` gave SUMO HTRF inh 5.
CSCC[C@H](NC(=O)Cc1c(C)c2cc3c4c(oc3cc2oc1=O)CCCC4)C(=O)O was read as SUMO HTRF inh 28.
`CCOc1ccc(CNC(=O)CN2C(=O)C(c3ccccc3)Oc3cccnc32)cc1` (configuration not stated) gave SUMO HTRF inh 18.
For CCC(=O)N1N=C(c2c(-c3ccccc3)c3cc(Cl)ccc3[nH]c2=O)CC1c1ccco1 (configuration not stated) the results were SUMO HTRF inh 54*, NCF1 inh -5, eIF4E 4G PPI -4 and 14-3-3 Bad inh 6.
For S=C(NCc1ccccc1)NCc1ccccn1 the results were SUMO HTRF inh 11, NCF1 inh -8, eIF4E 4G PPI 1 and 14-3-3 Bad inh -5.
For CCOc1ccc(N(CC(=O)NCc2ccco2)C(=O)CCC(=O)Nc2nccs2)cc1 the results were SUMO HTRF inh 2.
For CC(=O)N1CCN(CC(=O)Nc2c(Cl)ccc(C)c2Cl)CC1 the results were SUMO HTRF inh -20, NCF1 inh -6, eIF4E 4G PPI 2 and 14-3-3 Bad inh -18.
`O=C(N/N=C/c1c[nH]c2ccccc12)C1COc2ccccc2O1` (configuration not stated) gave SUMO HTRF inh -12, NCF1 inh -15, eIF4E 4G PPI 48* and 14-3-3 Bad inh 82*[fluorescence artefact?].
O=C(Cn1cc2c(n1)CCCC2)NCc1ccccn1 was read as SUMO HTRF inh 10, NCF1 inh 49*, eIF4E 4G PPI -8 and 14-3-3 Bad inh 2.
For CN(C)S(=O)(=O)c1cc(NC(=O)COC(=O)Cc2ccc(Br)cc2)ccc1Cl the results were SUMO HTRF inh -2, NCF1 inh -3, eIF4E 4G PPI -5 and 14-3-3 Bad inh -12.
`CCc1nc2ccc(C(=O)N3CCN(c4ccccc4)CC3)cc2nc1CC` gave SUMO HTRF inh 9.
